Source: PubChem (National Center for Advancing Translational Sciences (NCATS))
SMN2 splice up – qHTS Assay for Enhancers of SMN2 Splice Variant Expression | HEK293 SMN2-luciferase splicing reporter, luminescence, 30-36 h | Potency, µM (highest dose often 46.1 µM), most hits filed as activators | 2.8% of 210,000 active | AID 1458, 2008; note: nearly all actives have a fitted effect of over 55% in size
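HEK293 cells carry an SMN2 […]–luciferase reporter in which exon 7 inclusion puts luciferase in frame. Cells were plated 10-12 h before compound addition, then incubated 30-36 h at 37C. ONE-Glo luminescence was read; sodium butyrate at 4.5 mM final served as control.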
NPC1 promoter act – qHTS Assay for NPC1 Promoter Activators. Huh7 NPC1 promoter luciferase reporter, 24 h. Potency, µM (series often up to 9.22 µM), actives largely listed as activators. AID 485313, 2010. 2.4% of 320,000 active; note: nearly all actives have a fitted effect of over 60% in size
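Cells: Huh7 expressing luciferase under the NPC1 promoter, 1500/well. Seeded 2 h, compound added, incubated 24 h at 37 °C. Luciferase reagent, 10 min ambient, then luminescence.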
Luc counter – Counterscreen for Luciferase (Kinase-Glo TM) Inhibition; AID 1379, 2008; Luciferin 4-monooxygenase (Photuris pensylvanica), Q27757; Potency, µM (titrated, usually from 38.3 µM), hits mostly inhibitors; Kinase-Glo luciferase, ATP luminescence, 8 min; 0.28% of 200,000 active; note: nearly all actives have a fitted effect of over 60% in size
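Kinase-Glo luciferase light output from ATP and luciferin was measured with 10 uM ATP, within the enzyme's linear range. Buffer: 50 mM imidazole pH 7.2, 50 mM KCl, 7 mM MgCl2, 0.01% Tween 20, 0.05% BSA; luminescence read after 8 min at ambient temperature.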
FLuc counter – qHTS profiling assay for firefly luciferase inhibitor/activator using purifed enzyme and Km concentrations of substrates (counterscreen for miR-21 project) | purified FLuc, Km substrates, luminescence inhibition | Potency, µM (highest dose often 57.5 µM), hits mostly inhibitors | AID 588342, 2011 | 6.9% of 360,000 active | Luciferin 4-monooxygenase (Photinus pyralis), P08659; note: nearly all actives have a fitted effect of over 55% in size
Target sequence (P08659 whole entry, looked up): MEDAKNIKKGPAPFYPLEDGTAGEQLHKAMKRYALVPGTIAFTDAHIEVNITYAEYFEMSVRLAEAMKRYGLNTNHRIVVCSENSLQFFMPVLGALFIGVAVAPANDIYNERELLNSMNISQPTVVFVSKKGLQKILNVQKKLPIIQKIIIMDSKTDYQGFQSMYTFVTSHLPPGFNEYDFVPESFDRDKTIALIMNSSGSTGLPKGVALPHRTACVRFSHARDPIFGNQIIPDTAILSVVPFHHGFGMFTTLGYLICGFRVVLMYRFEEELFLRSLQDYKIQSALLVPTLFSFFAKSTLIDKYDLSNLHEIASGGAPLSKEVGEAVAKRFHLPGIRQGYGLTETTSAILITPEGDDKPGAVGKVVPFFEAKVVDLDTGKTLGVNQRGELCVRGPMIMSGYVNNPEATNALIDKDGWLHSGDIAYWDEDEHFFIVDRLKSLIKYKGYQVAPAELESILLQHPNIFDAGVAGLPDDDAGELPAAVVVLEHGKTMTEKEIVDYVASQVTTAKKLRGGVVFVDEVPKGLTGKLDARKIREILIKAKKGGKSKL
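Biochemical qHTS of compounds, final roughly 60 µM downward over six points, against 10 nM purified firefly luciferase using Km concentrations of substrates (10 uM D-luciferin, 10 uM ATP) in Tris acetate pH 7.5 buffer; luminescence output.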
ELG1 genotoxic – qHTS screen for small molecules that induce genotoxicity in human embryonic kidney (HEK293T) cells expressing luciferase-tagged ELG1. HEK293T ELG1-luciferase reporter, luminescence, 16 h. Potency, µM (highest dose often 46 µM), actives largely listed as activators. 1.3% of 330,000 active; note: nearly all actives have a fitted effect of over 60% in size
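Cells (2,000/well) expressing the ELG1-luciferase fusion are dosed by pin tool and kept 16 hr at 37 °C, 5% CO2. Signal comes from ONE-Glo luciferase reagent after 30 min at room temperature.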
Rab9 prom act – qHTS Assay for Rab9 Promoter Activators; Huh7 Rab9 promoter-luciferase reporter, luminescence, 24 h; Potency, µM (top dose mostly 9.22 µM), actives largely listed as activators; 2.8% of 320,000 active; note: nearly all actives have a fitted effect of over 60% in size
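Huh7 reporter line, Rab9 promoter upstream of luciferase. Compound exposure 24 h at 37 °C in reduced-serum medium with 10% FBS. Read-out: luminescence.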
Numbers stand for hits; – = inactive; ? = inconclusive; · = no result given; [ ] = another dose, or the depositor's remark. Rows were chosen to be rich in hits. Some 7.5% of all compounds tested hit in one or more screens of this group. Calls come from the whole dose curve; as a rule, active = well fitted curve in the direction sought with a large enough effect; inconclusive = small, poorly fitted or top-dose-only effect, or another doubt; inactive = no such curve, though single readings can be large; an effect the other way counts as inactive or inconclusive.

SMILES | SMN2 splice up | NPC1 promoter act | Luc counter | FLuc counter | ELG1 genotoxic | Rab9 prom act
Cc1ccc(CSc2ncc(Cl)c(C(=O)Nc3nnc(C)s3)n2)cc1 | – | · | · | 15.1µM | · | ·
C[C@]12CCC(=O)C[C@@H]1CC[C@@H]1[C@@H]2CC[C@]2(C)[C@@H](C(=O)COC(=O)CCC(=O)O)CC[C@@H]12 | · | – | · | – | – | –
Cc1ccc(NC(=O)CCC(=O)N2Cc3ccccc3Oc3ncccc32)cc1 | · | · | · | – | · | ·
O=Cc1cccc(OC(=O)c2ccc(Cl)cc2Cl)c1 | ? | ? | – | 17µM | 12µM | ?
Cc1ccc(CCNC(=O)c2cc3n(n2)CCCN(Cc2ccc(C)cc2)C3=O)cc1 | · | · | · | – | · | ·
Cc1cc(NC(=O)c2cccnc2Cl)ccc1NC(=O)c1cc2ccccc2o1 | · | – | · | – | – | –
Cn1c2cc(Br)sc2c2cnn(Cc3ccc(F)cc3)c(=O)c21 | · | – | · | – | · | –
Cc1ccc(/C=C/C(=O)Nc2ccccc2C(N)=O)cc1 | 3.5µM | 2.8µM | – | 0.85µM | ? | 1.4µM
O=C(c1cc(-c2ccc(O)cc2)on1)N1CCCC1 | · | 0.447µM | · | 6.01µM | 4.61µM | 0.398µM
Cc1ccc(C)c(NC(=O)Cn2c(=O)ccc3cc(S(=O)(=O)N4CCCC4)ccc32)c1 | · | · | · | – | · | ·
O=C(O)/C=C/c1cnc2ccccc2n1 | – | – | – | – | – | –
Cc1cccc(-n2cnc(C(=O)NC3CCCCCC3)c2)n1 | ? | 2.51µM | – | 15.1µM | ? | 3.55µM
O=C(O)c1cc(O)ccc1N=Nc1ccccc1 | · | – | · | – | – | –
O=C(O)/C=C\C=C/c1ccc2c(c1)OCO2 | –[9.22 µM] | · | –[7.66 µM] | · | · | ·
CCCCS/C(N)=N/N=C/c1ccccc1O | – | ? | – | 13µM | ? | 3.2µM
COc1ccc(OC)c(N/C(C)=C/C(=O)c2ccccc2)c1 | – | 4µM | – | 0.85µM | ? | 3.5µM
O=C1CC(Cc2ccc(Cl)cc2)C(=O)N1c1ccccn1 (stereo unspecified) | 31.6µM | – | – | – | – | –
CCOC(=O)c1c(C)oc2c1c1c(c3ccccc32)OCN(CCCC(=O)O)C1 | · | ? | · | 19µM | ? | ?
CC(=O)c1ccc(NC(=O)c2ccc3nc(-c4ccco4)c(-c4ccco4)nc3c2)cc1 | – | – | – | 12µM | – | –
O=C(Nc1ccc2nc3n(c(=O)c2c1)CCCCC3)c1ccccn1 | 3.2µM | 1.6µM | – | 7.6µM | ? | 1.1µM
COc1cccc(N/C=C/C(=O)c2ccc(C)cc2)c1 | · | 0.45µM | · | 0.24µM | 1.5µM | 0.5µM
COc1cc(CO)ccc1OCC(=O)N1CCc2ccccc21 | · | – | · | – | – | –
O=c1cc(-c2ccc3c(c2)OCCO3)oc2ccc(Cl)cc12 | 2.5µM | 0.63µM | – | 0.38µM | 2.9µM | 0.45µM
O=C(N/N=C/c1cccnc1)c1ccco1 | · | – | · | – | – | –
COc1cccc(NC(=O)Nc2nccc(C)n2)c1 | · | 1.3µM | · | 1.2µM | ? | 0.56µM
SMILES | SMN2 splice up | NPC1 promoter act | Luc counter | FLuc counter | ELG1 genotoxic | Rab9 prom act
c1ccc(-n2cnc3cc(NCc4ccco4)ccc32)cc1 | 13µM | ? | – | 9.5µM | ? | ?
COc1ccc(CCNC(=O)c2ccc(Cn3c(=O)[nH]c4cc(OC)c(OC)cc4c3=O)cc2)cc1OC | – | · | · | – | · | ·
O=C1C2C3C=CC(C3)C2C(=O)N1/N=C/c1cn(Cc2ccccc2)c2ccccc12 (stereo unspecified) | – | – | – | ? | – | –
COc1cccc(/C=N/NC(=O)c2cc3c(OC)cccc3[nH]2)c1O | – | – | – | – | – | –
N#Cc1c(NC(=O)c2ccccc2)sc2c1CCC2 | 2.24µM | ? | – | 2.69µM | 2.91µM | 0.631µM
CCCN(Cc1nnc(-c2ccccc2Cl)o1)C(=O)c1cc2ccccc2o1 | · | – | · | ? | – | –
N#Cc1ccc(CN2CC[C@@]3(CCCN(S(=O)(=O)c4ccccc4)C3)C2)cc1 | – | · | – | · | · | ·
CN(C(=O)CSc1nc2ccc(NC(=O)CCc3ccccc3)cc2s1)c1ccccc1 | · | · | · | – | · | ·
COc1ccccc1OC(=O)CCN1c2ccccc2Sc2ccccc21 | – | – | – | – | – | –
CS(=O)(=O)N(CC(=O)N1CCCC1)Cc1ccc(Cl)c(Cl)c1 | · | – | · | – | – | –
CCOC(=O)C1(Cc2ccccc2Cl)CCN(C(=O)CCn2ccnc2C)CC1 | · | – | – | 19µM | – | ?
O=C(NCC1CCCO1)C(c1cccnc1)N(C(=O)Cc1cccs1)c1ccccc1 (stereo unspecified) | – | ? | – | 11µM | – | ?
CCOC(=O)c1cc(-c2ccc(C)cc2)nc2nc(SC)[nH]c(=O)c12 | – | – | – | 4.78µM | – | –
COc1ccc(-n2c(C)cc(C(=O)COC(=O)c3ccc(O)cc3O)c2C)cc1 | · | – | · | ? | – | –
CCOc1ccc(-c2cc(C(=O)O)c3ccccc3n2)c(OCC)c1 | – | – | – | 16.9µM | – | –
COc1ccc(OCC(=O)Nc2ccccc2C(=O)Nc2ccc(C(=O)O)cc2)cc1 | · | – | · | – | – | –
N[C@@H](CCCCO)C(=O)O | –[9.22 µM] | · | –[7.66 µM] | · | · | ·
Cc1cccc(N=C/C(C(=O)C(F)(F)F)=C(\O)c2ccco2)c1 | – | – | – | – | – | –
COc1ccccc1N=Cc1nc(-c2ccccc2)oc1OC(C)=O | – | – | – | – | – | –
COc1ccc(Nc2nc(-c3cc4cccc(OC)c4oc3=O)cs2)cc1 | – | – | – | – | – | –
COc1ccc(-c2noc(-c3ccccc3C(=O)NCc3ccco3)n2)cc1OC | – | – | – | 19µM | – | –
CC[C@H](C)[C@H](NC(N)=O)C(=O)Nc1ccccc1F | – | – | – | – | – | –
COc1ccc(-n2nc(C(=O)NCC(=O)N3CCN(c4ccccc4)CC3)c3ccccc3c2=O)cc1OC | · | ? | · | 0.849µM | – | –
O=C(O)/C=C/c1ccc(OCc2cccc(F)c2)cc1 | · | – | – | 17µM | – | –
COc1ccccc1NS(=O)(=O)c1cccc(C(=O)N/N=C(\C)c2cccnc2)c1 | · | – | · | – | – | –
SMILES | SMN2 splice up | NPC1 promoter act | Luc counter | FLuc counter | ELG1 genotoxic | Rab9 prom act
O=S(=O)(c1cccc(C(F)(F)F)c1)n1c(/C=C/c2ccccc2)nc2ccccc21 | · | · | · | 12µM | · | ·
Cn1cccc1-c1nc2ccc(NC(=O)c3ccc([N+](=O)[O-])cc3)cc2[nH]1 | – | – | – | – | – | –
Cc1cccc(NC(=O)C(=O)NCCc2sc(-c3ccccc3)nc2C)c1C | · | · | · | – | · | ·
CCCCNC(=O)c1ccc2nc(-c3ccco3)c(-c3ccco3)nc2c1 | – | – | – | ? | – | –
CN1CCN(c2ccc(NC(=O)c3cc4ccccc4o3)cc2)CC1 | · | 1.6µM | · | 6µM | 10µM | 3.5µM
COc1ccc2oc(=O)cc(CN3CCN(C(=O)c4ccccc4F)CC3)c2c1 | – | · | · | – | · | ·
Cc1ccc(-c2cc3nc(-c4ccc(Br)cc4)cc(N)n3n2)cc1 | – | – | – | – | – | –
